The sample as a whole holds a higher share of hits than the screen did.
HT1080-NT tox: qHTS for induction of synthetic lethality in tumor cells producing 2HG: qHTS for the HT-1080-NT fibrosarcoma cell line; HT-1080-NT fibrosarcoma viability, CellTiter-Glo ATP luminescence, 48 h; 360,000 tested, 1.6% active; Potency, µM (highest dose often 46.1 µM), inactives show top-dose activity, negative = less viability, hits mostly cytotoxic;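 further: NT is the 2HG producing partner of a matched IDH1 knockdown line; potency means the concentration at half of the fitted maximal effect; 0% = DMSO-treated cells and -100% = media-only wells without cells; nearly all actives have a fitted effect of over 55% in size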
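Toxicity toward the 2HG-producing NT line was scored as %Activity, normalised to DMSO and no-cell wells, from CellTiter-Glo luminescence after 48 hours' treatment.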
IL-1B inflam inh: qHTS for Inhibitors of Inflammasome Signaling: IL-1-beta AlphaLISA Primary Screen; activity change, % at 57.5 µM; THP-1 LPS/ATP IL-1B secretion, AlphaLISA, 16 h; stronger effect = lower value; AID 743279, 2014; 360,000 tested, 4.7% active; in the data active means activity change below about -50%; inconclusive means mostly about -30% to -49%
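Secreted IL-1B measured by AlphaLISA bead assay after 16 h compound exposure of THP-1 cells; compounds (final up to 57.5 uM) added 1 h before LPS (250 ng/mL) and ATP (1.25 mM) stimulation; lower signal means less secretion.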
ALOX12 inh: Primary qHTS assay for inhibitors of human arachidonate 12S-lipoxygenase (ALOX12): Round 2. purified 12hLO, xylenol orange hydroperoxide absorbance. Potency, µM (highest dose often 108 µM), inactives show top-dose activity change, negative = inhibition, actives largely listed as inhibitors. 580,000 tested, 1.1% active. AID 1671190, 2021; further: potency means the concentration at half of the fitted maximal effect
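Purified human 12hLO at 150 nM in 25 mM Hepes, 0.01% Triton X-100, pH 7.0, preincubated 15 min at room temperature with compound. Reaction started with 40 uM arachidonic acid, 30 min at room temperature. Hydroperoxide measured by Fe-xylenol orange, 573/405 nm absorbance ratio.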
DT40 TDP1 CPT: qHTS for Inhibitors of human tyrosyl-DNA phosphodiesterase 1 (TDP1): qHTS in cells in presence of CPT. chicken DT40 Tdp1-/-;hTDP1 cells + 20 nM CPT, ATP luminescence, 48 h. Potency, µM (highest dose often 46.2 µM), for inactives: at the top dose activity change, negative = growth inhibition, usual class: inhibitors. 420,000 tested, 12% active. AID 686979, 2013; further: potency means the concentration at half of the fitted maximal effect; nearly all actives have a fitted effect of over 55% in size
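Chicken DT40 Tdp1-/- cells complemented with human TDP1, 400 cells/well, exposed to compounds plus 20 nM camptothecin for at least 48 h at 37 C; viability read as ATP content by CellTiter-Glo luminescence.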
TDP1 cell noCPT: qHTS for Inhibitors of human tyrosyl-DNA phosphodiesterase 1 (TDP1): qHTS in cells in absence of CPT | DT40 Tdp1-/- hTDP1 cells, no CPT, ATP luminescence, 48 h | Potency, µM (titrated, usually from 46.2 µM), for the others: at the highest dose activity change, negative = growth inhibition, usual class: inhibitors | 420,000 tested, 15% active; further: potency means the concentration at half of the fitted maximal effect; nearly all actives have a fitted effect of over 55% in size
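Growth of hTDP1-complemented DT40 Tdp1-knockout cells is measured by ATP luminescence after at least 48 hr compound exposure at 37 °C, with DMSO substituting for the 20 nM CPT used in the parallel screen.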
HT1080 IDH1KD tx: qHTS for induction of synthetic lethality in tumor cells producing 2HG: qHTS for the HT-1080-IDH1KD cell line; HT-1080 IDH1 knockdown viability, ATP luminescence, 48 h; AID 686971, 2013; Potency, µM (top dose mostly 46.1 µM), for the others: at the top dose activity, negative = toxicity, actives largely listed as cytotoxic; 360,000 tested, 2% active;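 further: potency means the concentration at half of the fitted maximal effect; 0% = DMSO wells and -100% = cell-free medium wells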
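IDH1KD HT-1080 cells, 750/well, RPMI + 5% FBS; compound pinned after 2 h settling; 48 h, 37 °C; CellTiter-Glo luminescence; % activity normalised to DMSO and no-cell wells; curves fitted, classed by r2 and efficacy.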
The depositor's hits bear a star; ? = inconclusive; · = no result given; [ ] = dose if it differs, or a comment. Unless noted, the call rests on the fitted dose curve; in most records, active means well fitted curve in the direction sought with a large enough effect; inconclusive means small, poorly fitted or top-dose-only effect, or another doubt; inactive means no such curve, though single readings can be large; an effect the other way counts as inactive or inconclusive. Unless noted, on the % scale 0 is the no-effect control and ±100 the full control effect.

SMILES	HT1080-NT tox	IL-1B inflam inh	ALOX12 inh	DT40 TDP1 CPT	TDP1 cell noCPT	HT1080 IDH1KD tx
Cn1nc(CC(=O)NCc2cccc3ccccc23)c2ccccc2c1=O	-10.0%	26.9	-1.8%	7.31µM*	9.2µM*	?
CCN1CCN(c2cc(N3CCN(C(=O)c4ccco4)CC3)c3c4c(onc24)-c2ccccc2C3=O)CC1	?	-51.9*	·	7.31µM*	9.2µM*	?
Cc1ccc(Cn2ncc3c(N4CCN(c5ccc(C)cc5)CC4)ncnc32)cc1	6.5%	35.4	-14.1%	-25.2%	?	-15.1%
CC(=O)Nc1ccc(NC(=O)c2ccc(CSc3ccccc3)o2)cc1	10.2%	?	-14.5%	1.0%	-27.4%	6.8%
CNc1ncccc1C(=O)N1CCCC2(C1)C(=O)N(C)c1ccccc12 (stereo not drawn)	·	·	-9.3%	·	·	·
O=Nc1c(O)n(Cc2cccc(C(F)(F)F)c2)c2ccccc12	?	-245.9*	-28.7%	9.6%	-19.2%	?
COc1cc(=O)n2c(c1C(=O)Nc1ccc(F)cc1Cl)CCCC2	·	·	3.2%	·	·	·
CCC(=O)/C=C1\Sc2ccc(OC)cc2N1CC	-22.9%	-5.7	0.0%	?	16.4µM*	-9.5%
Cc1cc(C)c(S(=O)(=O)Oc2ccccc2[N+](=O)[O-])c(C)c1	?	-3.7	8.8%	20.6µM*	18.4µM*	?
Cc1ccc(OCC(=O)N2c3ccccc3CC2C)c([N+](=O)[O-])n1 (stereo not drawn)	-1.0%	-7.0	-10.6%	16.4µM*	-86.7%	1.7%
CC(C)C(=O)N1c2nc(C(C)C)nn2C2(CCCCC2)[C@@H]2CCCC[C@@H]21	·	·	-19.8%	6.51µM*	4.61µM*	·
COc1ccc(C2c3c(n(C)c4ccccc34)C(=O)N2CC(=O)Nc2ccccc2Cl)cc1 (stereo not drawn)	·	·	-4.0%	?	25.9µM*	·
C=C1C(=O)[C@]23C[C@H]1CC[C@H]2[C@]1(C)[C@@H](OC(C)=O)CC[C@@](C)(C(=O)O)[C@H]1C[C@@H]3OC(C)=O	6.51µM*	-99.2*	3.5%	2.06µM*	4.11µM*	6.51µM*
Cc1c(N=Cc2c(O)n(Cc3ccco3)c(=O)c3ccccc23)c(=O)n(-c2ccccc2)n1C	-22.9%	5.2	9.1%	20.6µM*	?	1.0%[9.24 µM]
COCCNc1oc(-c2cccs2)nc1S(=O)(=O)c1ccc(Cl)cc1	·	·	-13.4%	·	·	·
CC(C)C(=O)Nc1cccc(NC(=O)Nc2ccc(Cl)cc2)c1	·	·	38.6%	·	·	·
CCN(Cc1ccccc1)C(=O)c1c(-c2ccccc2Cl)noc1C	-0.2%	27.6	11.9%	?	11.6µM*	7.3%
C=CCN1C(=O)C(Cc2ccc(F)cc2)S/C1=N/N=C/c1cccs1 (stereo not drawn)	1.8%	-14.5	18.8%	-35.0%	29.1µM*	-2.0%[9.24 µM]
Cc1cn(C[C@H](NC(=O)c2cccc(F)c2)C(=O)O)c(=O)[nH]c1=O	·	·	-2.7%[176 µM]	·	·	·
CCN(CC)CCNc1nc(SC)nc2sc3c(c12)CCN(C)C3	?	?	-8.5%	-3.4%	?	-17.0%
CCOc1ccc(CCNC(=O)c2cccn2-c2nnc(N3CCCC3)s2)cc1OCC	·	·	1.1%	·	·	·
CC(C)N(C(=O)CC(C#N)(CC(=O)N(C(C)C)C(C)C)c1nc2ccccc2s1)C(C)C	·	·	-3.4%	·	·	·
CCOc1cc(N2CCOCC2)c(OCC)cc1NC(=O)Cc1ccccc1OC	-25.4%	-12.5	0.0%	16.4µM*	18.4µM*	-26.7%
C=CC#CC1(O)CC(C)[N+](C)(C)CC1C (stereo not drawn)	-0.1%	-22.1	35.5µM*	?	?	-14.6%

Bioassay records (PubChem BioAssay)
